Pf growth 96h: Primary qHTS for delayed death inhibitors of the malarial parasite plastid, 96 hour incubation; P. falciparum luciferase reporter growth, 96 h; Potency, µM (highest dose often 28.7 µM), without a hit: at the highest dose activity change, negative = inhibition, hits mostly inhibitors; 320,000 compounds, 6.9% hits; AID 504834, 2011; further: potency means the concentration at half of the fitted maximal effect; on the % scale 0 is the no-effect control and ±100 the full control effect
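P. falciparum expressing integrated firefly luciferase, in erythrocytes at 2% hematocrit, 0.05% parasitemia, incubated with compounds 96 h at 37 C, 5% CO2. Growth inhibition read as loss of luminescence; two-generation exposure targets delayed-death apicoplast inhibitors.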
Sm TGR inh: qHTS Assay for the Inhibitors of Schistosoma Mansoni Peroxiredoxins. Schistosoma mansoni thioredoxin glutathione reductase (TGR), Q962Y6. purified TGR, DTNB reduction, TNB absorbance 405 nm. Potency, µM (series often up to 114 µM), for the others: at the highest dose activity change, negative = inhibition, actives largely listed as inhibitors. 360,000 compounds, 3% hits. AID 485364, 2010; further: potency means the concentration at half of the fitted maximal effect; on the % scale 0 is the no-effect control and ±100 the full control effect; nearly all actives have a fitted effect of over 60% in size
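TGR 20 nM + NADPH 100 uM (dispensed conc.), cpd preinc 15 min RT; start with NADPH (500 uM addition) then DTNB (15 mM addition). Kinetic TNB absorbance, 405 nm filter. Four-parameter Hill fit across titration.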
HCMV antiviral: qHTS Assay for inhibitors of the human cytomegalovirus (HCMV). HFF cells, HCMV-luciferase reporter, 72 h; stronger effect = lower value. activity change, negative = inhibition, % at 57.5 µM. 410,000 compounds, 4.5% hits. AID 1259415, 2018; in the data active means activity change below about -60%; inconclusive means no clear call, values can overlap the other calls; inactive means above about -39%; further: on the % scale 0 is the no-effect control and ±100 the full control effect
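Human foreskin fibroblasts infected with luciferase-reporter HCMV at MOI 1 PFU/cell, compounds at two doses. Luciferase measured 72 h post infection; normalized to buffer-only basal and Salinomycin (10uM) controls.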
SARS PLpro yeast: qHTS of Yeast-based Assay for SARS-CoV PLP | S. cerevisiae expressing SARS-CoV PLpro, growth rescue | Potency, µM (doses to about 32.9 µM), without a hit: top-dose activity, positive = growth rescue, actives largely listed as activators | 330,000 compounds, 0.19% hits; calls by dose curve; further: potency means the concentration at half of the fitted maximal effect; 0% is about no effect; nearly all actives have a fitted effect of over 55% in size
Pf growth 48h: Primary qHTS for delayed death inhibitors of the malarial parasite plastid, 48 hour incubation. AID 504832, 2011. 310,000 compounds, 5.9% hits. P. falciparum luciferase growth in erythrocytes, 48 h. Potency, µM (series often up to 28.7 µM), without a hit: at the highest dose activity change, negative = inhibition, usual class: inhibitors; further: potency means the concentration at half of the fitted maximal effect; on the % scale 0 is the no-effect control and ±100 the full control effect
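Luminescence readout; reporter = integrated firefly luciferase in P. falciparum. RBC culture at 2% hematocrit, 0.1% parasitemia final, 37 C/5% CO2; decreased signal taken as growth inhibition.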
HCV inh: qHTS Assay for Inhibitors of Hepatitis C Virus (HCV). Huh7.5.1 HCVcc-Cre infection, luciferase reporter, 44 h. Potency, µM (series often up to 41.8 µM), inactives show at the top dose activity change, negative = inhibition, actives largely listed as inhibitors. 340,000 compounds, 3.4% hits. AID 651820, 2012; further: potency means the concentration at half of the fitted maximal effect; on the % scale 0 is the no-effect control and ±100 the full control effect
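A cell-based infection assay in which seeded cells (1,000 per well) receive test compound after 4 h, are inoculated with HCVcc-Cre at approximately 0.5 moi, and are incubated 44 h before luminescence detection.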
* marks the source's active call; other numbers are inactive results; u = inconclusive; x = no result shown; [ ] = another dose, or the depositor's remark. Sampled rows, rich in hits. Any-hit rate of the full collection: about 15%. Unless noted, the call rests on the fitted dose curve; in most records, active means well fitted curve in the direction sought with a large enough effect; inconclusive means small, poorly fitted or top-dose-only effect, or another doubt; inactive means no such curve, though single readings can be large; an effect the other way counts as inactive or inconclusive.

SMILES	Pf growth 96h	Sm TGR inh	HCMV antiviral	SARS PLpro yeast	Pf growth 48h	HCV inh
COc1cccc(-n2nc(-c3ccnn3-c3ccccc3)c(=O)n(C)c2=O)c1	12µM*	0%	40	7%	x	u
CC(NC(=O)Cc1ccc(NS(=O)(=O)c2cccc(C(F)(F)F)c2)cc1)c1ccccn1 (stereo unspecified)	u	-22%	-28	14%	u	u
CCC1=Nc2cc(C(=O)N3CCCCC3)ccc2Sc2ccc(C)cc21	3%	7%	-6	0%	u	-26%
COc1ccc(C2=CC(c3ccc(Cl)cc3)n3cnnc3N2)cc1OC (stereo unspecified)	x	25µM*	0	-9%	10µM*	-4%
CC1CCN(C2CCN(S(=O)(=O)c3ccc(C(F)(F)F)cc3)CC2)CC1	6%	-9%	-23	0%	4%	-9%
CC(=O)NC(c1ccccc1)c1nc(-c2cc3ccccc3o2)cs1 (stereo unspecified)	x	x	78	x	x	x
Cn1c(COc2ccccc2Br)nc2ccccc21	u	8%	67	-4%	149%	-22%
Oc1ccccc1Nc1nc(NCc2ccco2)c2ccccc2n1	2.1µM*	-1%	0	-1%	u	13µM*
O=[N+]([O-])c1cc(-c2nc(-c3ccco3)no2)ccc1NCc1ccccc1	x	35µM*	31	x	x	x
C=CCn1c(SCc2c(C)noc2C)nc2sc3c(c2c1=O)CCCC3	2.1µM*	-21%	-12	-8%	13µM*	u
CN1CCN(CCCNC(=O)c2ccc(/C=C3\Sc4ccccc4N(Cc4ccccc4F)C3=O)cc2)CC1	-4%	2%	-63*	-2%	u	10µM*
CCC(C(=O)Nc1ccc(C(C)C)cc1)n1nc(C)n2c(cc3cc(C)ccc32)c1=O (stereo unspecified)	x	-4%	9	x	x	x
CCN(Cc1ccccc1)S(=O)(=O)c1ccc(C(=O)N(CCCN(C)C)c2nc3c(C)c(C)ccc3s2)cc1	u	-4%	-16	-11%	u	13µM*
COc1cc([N+](=O)[O-])cc(/C=N/NC(=O)C(C)Nc2ccccc2C)c1O (stereo unspecified)	-58%	-19%	-38	22µM*	20%	-8%
CC(C)Oc1ccc(-c2nc(NCC3CCCO3)c3ccccc3n2)cc1 (stereo unspecified)	u	7%	-78*	-3%	u	11µM*
Cc1ccccc1	u	x	x	x	0%	x
O=C(Cn1c(=O)c(=O)n(Cc2ccccc2)c2ccc(Cl)cc21)Nc1cccc(F)c1	13µM*	-15%	45	-1%	2%	u
CC(NC(=S)Nc1ccc(S(=O)(=O)N2CCOCC2)cc1)C1CC2CCC1C2 (stereo unspecified)	u	1%	u	-4%	u	-5%
CN(C(=O)CSCC(=O)O)C1CCCCC1	38%	-6%	-23	4%	-4%	14%
O=C1/C(=C\c2ccco2)SC(=S)N1C1CCCCC1	u	40µM*	x	-6%	24%	x
COc1ccc(C2(CNC(=O)c3cccc([N+](=O)[O-])c3)CCOCC2)cc1	-4%	4%	-1	-8%	35%	18%
Cc1ccc(S(=O)(=O)c2cc3ccccc3nc2N)cc1	9.3µM*	6%	-40	5%	u	-15%
O=C(Cc1ccccc1)NN1C(=O)C2C(C1=O)C1C=CC2C12CC2 (stereo unspecified)	u	6%	56	-2%	-6%	6%
COCC1CCN(C(=O)c2ccc(OC)c(OC3CCN(C(C)C)CC3)c2)CC1	3.3µM*	-2%	-19	3%	14%	x
O=C(CCN1C(=O)/C(=C/c2ccc(Cl)cc2)SC1=S)NC1C=CS(=O)(=O)C1 (stereo unspecified)	4%	3%	-14	1%	-12%	12%
CCOc1ccc(C(=O)O/N=C(\N)c2ccccn2)cc1	0%	6%	-91*	-17%	-90%	-4%
CC/C(=N\Nc1ccc([N+](=O)[O-])cc1)c1ccccc1	u	-3%	x	-1%	u	u

Screening data deposited in PubChem by National Center for Advancing Translational Sciences (NCATS).
